# VP16 counter – Gal4-VP16 reporter inhibition counter-screen | Drosophila S2 Gal4-VP16 UAS-luciferase, luminescence, 20 h | Potency, µM (doses to about 53.6 µM), inactives show at the top dose activity, negative = inhibition, most hits filed as inhibitors | 310,000 compounds, 3.5% hits;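 also: Gal4-VP16 expression switched on by copper sulfate through the metallothionein promoter; potency is read from the fitted curve at half-maximal effect; nearly all actives have a fitted effect of over 50% in size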
# RORg inh – blocks mouse ROR gamma transcriptional activity. Drosophila S2 Gal4-RORgamma UAS-luciferase reporter, 20 h. 310,000 compounds, 5.4% hits. P51450. AID 2551. Potency, µM (top dose mostly 53.6 µM), inactives show at the top dose activity change, negative = inhibition, hits mostly inhibitors; also: potency is read from the fitted curve at half-maximal effect; nearly all actives have a fitted effect of over 60% in size
# Target sequence (P51450 whole entry, looked up, the tested form may be a part): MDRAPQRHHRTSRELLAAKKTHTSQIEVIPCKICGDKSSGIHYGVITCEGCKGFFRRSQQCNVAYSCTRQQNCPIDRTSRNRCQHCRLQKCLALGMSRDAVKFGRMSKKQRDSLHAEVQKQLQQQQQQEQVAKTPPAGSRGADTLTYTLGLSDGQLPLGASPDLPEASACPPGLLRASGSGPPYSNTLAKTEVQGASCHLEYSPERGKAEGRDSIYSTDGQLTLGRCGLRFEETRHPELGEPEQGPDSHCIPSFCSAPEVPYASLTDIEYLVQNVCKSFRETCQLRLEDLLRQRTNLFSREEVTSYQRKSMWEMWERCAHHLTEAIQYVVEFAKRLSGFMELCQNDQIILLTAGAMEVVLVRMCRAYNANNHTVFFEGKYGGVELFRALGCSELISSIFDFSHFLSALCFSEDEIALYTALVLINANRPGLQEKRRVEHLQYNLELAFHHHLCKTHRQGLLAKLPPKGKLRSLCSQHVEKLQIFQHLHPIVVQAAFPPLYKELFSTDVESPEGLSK
#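 A Gal4/UAS one-hybrid system in insect cells: metallothionein-promoter Gal4–ROR gamma fusion plus Photinus luciferase reporter. Copper sulfate 700 uM final, 20 hr ambient incubation, luminescent detection after 10 min with reagent.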
# TDP1 cell CPT – growth inhibition of DT40 Tdp1-/-;hTDP1 cells with camptothecin (screen for TDP1 inhibitors) | chicken DT40 Tdp1-/-;hTDP1 cells + 20 nM CPT, ATP luminescence, 48 h | AID 686979 | Potency, µM (highest dose often 46.2 µM), without a hit: at the top dose activity change, negative = growth inhibition, most hits filed as inhibitors | 420,000 compounds, 12% hits; also: potency is read from the fitted curve at half-maximal effect; nearly all actives have a fitted effect of over 55% in size
#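 Chicken DT40 Tdp1-/- cells stably complemented with human TDP1 were seeded at 400 cells/well in medium containing 20 nM camptothecin, exposed to pin-transferred compounds, and grown at 37 °C for at least 48 hr. Viability was read as ATP luminescence.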
# ELG1 DNA repair – ELG1-dependent DNA repair inhibition; Potency, µM (doses to about 46.1 µM), for inactives: top-dose activity change, negative = inhibition, usual class: inhibitors; HEK293T ELG1-luciferase reporter, luminescence, 16 h; DNA damage induced by 5-fluorouridine; 330,000 compounds, 2.3% hits; AID 504467; also: potency is read from the fitted curve at half-maximal effect; nearly all actives have a fitted effect of over 55% in size
#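 5-Fluorouridine DNA damage + compound/DMSO, 2,000 cells/well, 16 h, 37 °C/5% CO2. ONE-Glo, 30 min RT, luminescence. Readout = decrease in reporter signal.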
# TDP1 cell noCPT – qHTS for Inhibitors of human tyrosyl-DNA phosphodiesterase 1 (TDP1): qHTS in cells in absence of CPT; Potency, µM (doses to about 46.2 µM), without a hit: top-dose activity change, negative = growth inhibition, actives largely listed as inhibitors; 420,000 compounds, 15% hits; DT40 Tdp1-/- hTDP1 cells, no CPT, ATP luminescence, 48 h; AID 686978, 2013; also: potency is read from the fitted curve at half-maximal effect; nearly all actives have a fitted effect of over 55% in size
#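 Readout: luminescence from CellTiter-Glo after 30 min in the dark at RT. Cells: DT40 Tdp1-/- with stable hTDP1, 400/well. Exposure: compounds alone, ≥48 hr, 37 °C.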
# IL1B secr inh – blocks inflammasome-driven IL-1 beta release; THP-1 LPS/ATP IL-1B secretion, AlphaLISA, 16 h; hits give low values; activity change, % at 57.5 µM; 360,000 compounds, 4.7% hits; AID 743279; in the data active = activity change below about -50%; inconclusive = mostly about -30% to -49%
#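 Secreted IL-1B measured by AlphaLISA bead assay after 16 h compound exposure of THP-1 cells; compounds (final up to 57.5 uM) added 1 h before LPS (250 ng/mL) and ATP (1.25 mM) stimulation; lower signal means less secretion.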
# Active calls of the source: *; ? = inconclusive; . = no result given; [ ] = dose if it differs, or a comment. This is a sample that favours compounds with a hit; in the whole collection about 21% have one here. Unless noted, calls follow the shape of the dose curve; as a rule, active = well fitted curve in the direction sought with a large enough effect; inconclusive = small, poorly fitted or top-dose-only effect, or another doubt; inactive = no such curve, though single readings can be large; an effect the other way counts as inactive or inconclusive. % is scaled to controls: 0 for no effect and ±100 for the full control effect.
SMILES,VP16 counter,RORg inh,TDP1 cell CPT,ELG1 DNA repair,TDP1 cell noCPT,IL1B secr inh
CCOC(=O)COc1ccc(S(=O)(=O)N2CCN(C(=O)OCC)CC2)cc1,-1%,-4%,0%,4%,-4%,27
CCOc1ccc(-c2nnc(SCC(=O)NCc3ccc(C)cc3)nc2-c2ccc(OCC)cc2)cc1,.,.,?,.,13µM*,.
CCCN(Cc1cc2cc(OC)ccc2[nH]c1=O)C(=O)c1ccco1,-28%,?,29µM*,?,16µM*,4
Cc1cccc(Cn2c(C)c(CNC3CCCCC3)c(C(=O)O)c2C)c1,.,.,-3%,.,-12%,.
COc1cc2c(cc1OC)/C(=C/C(C)=O)OC2,.,.,-6%,.,-2%,19
Cc1cc(C)cc(N(CC(=O)O)S(=O)(=O)c2c(C)noc2C)c1,3%,1%,-14%,-1%,-7%,24
COc1ccc(CCNC(=O)CCc2cn(Cc3ccc(C)cc3)c3ccccc23)cc1OC,.,.,13µM*,.,15µM*,.
CC1(C)Cc2c(cnn2-c2ccc(F)cc2)C(NC(=O)CN2CCCCC2=O)C1 (stereo unspecified),16µM*,3.5µM*,-15%,5%,8%,-7
Cc1ccc(-c2nnc(SCC(=O)NC(C)(C)C)nc2-c2ccc(C)cc2)cc1,.,.,29µM*,.,?,.
CCOC(=O)c1c(-c2ccccc2)csc1NC(=O)c1cc(S(=O)(=O)N2CCOCC2)ccc1C,-11%,-10%,7.3µM*,10µM*,?,-7
c1cncc(-c2cncnc2-n2ccnc2)c1,7%,2%,6%,.,13%,.
COC(=O)c1ccccc1NC(=O)CN1CCN(c2ccccn2)CC1,-1%,5%,-2%,-4%,-10%,16
CCOc1ccc(NC(=O)CCS(=O)(=O)c2ccc3c(c2)n(C)c(=O)c(=O)n3C)cc1,.,.,16%,.,4%,.
CCC(=O)N1CCC2(CC1)Oc1ccc(Cl)cc1C(=O)C21CC(c2ccc(Cl)cc2)=NO1 (stereo unspecified),0%,22%,?,10µM*,13µM*,?
O=C(c1ccc2[nH]ccc2c1)N1CCOc2ccc(CN3CCN(c4ccccn4)CC3)cc2C1,.,.,-4%[9.04 µM],.,?,.
CCOC(=O)N/N=C/C(Cl)=C/c1ccccc1,?,?,-26%,?,?,-53*
CC(C)CC1OCCC=CC1C (stereo unspecified),-5%[10 µM],-2%[10 µM],.,.,.,.
CCOc1ccc(CNCc2c(C(=O)O)c(C)n(Cc3ccc(F)cc3Cl)c2C)cc1,.,.,?,.,13µM*,.
COc1cc2c(cc1OC)C(C)N(C(=O)c1ccc(C)o1)CC2 (stereo unspecified),3%,-11%,26µM*,7%,21µM*,-10
CC(=O)n1cc([C@H]2C=C(C(=O)N3CCN(Cc4ccc5c(c4)OCO5)CC3)O[C@@H](OCCCCO)C2)c2ccccc21,-12%,35%,16µM*,?,?,-16
CC(C)N1CCN(c2ccc(OCC3COC(Cn4cncn4)(c4ccc(Cl)cc4Cl)O3)cc2)CC1 (stereo unspecified),.,.,?,.,?,-53*
Cc1ccc(C)c(NC(=O)CSc2nc3nccnc3c(=O)n2CCc2c[nH]c3ccccc23)c1,.,.,12µM*,.,12µM*,.
CC(C)=CCn1c2ccc(NC(=O)NCc3ccc(F)cc3)cc2c(=O)n1C,.,.,2.1µM*,.,1.6µM*,68
Cc1ccc(CNC(=O)c2c(-c3ccccc3)sc3ccccc23)o1,.,.,?,0%,16µM*,-25
Cc1ccc(Cl)cc1NC(=S)N(Cc1ccco1)C(C)c1cccs1 (stereo unspecified),7.1µM*,3.5µM*,?,?,?,-21
COc1ccc(NC(=O)c2ccccc2-c2ccc(C(F)(F)F)cc2)cc1S(=O)(=O)N1CCOCC1,-13%,16%,7%,-4%,?,-1

# Source: PubChem BioAssay
